{"source": "PubChem BioAssay AID2283220", "about": "(EPA ToxCast)", "note": "Results filed as inconclusive are left out. Active and inactive are the calls of the source. How the source made its calls: active means hit-call score of the fitted dose curve at least 0.9, where 1 is the maximum; inconclusive means response in the unintended direction; inactive means score below 0.9."}
{"molecular_target": "human Serum/Glucocorticoid Regulated Kinase 1 (SGK1), SGK1 (gene 6446) (UniProt O00141)", "sequence (O00141 whole entry, looked up)": "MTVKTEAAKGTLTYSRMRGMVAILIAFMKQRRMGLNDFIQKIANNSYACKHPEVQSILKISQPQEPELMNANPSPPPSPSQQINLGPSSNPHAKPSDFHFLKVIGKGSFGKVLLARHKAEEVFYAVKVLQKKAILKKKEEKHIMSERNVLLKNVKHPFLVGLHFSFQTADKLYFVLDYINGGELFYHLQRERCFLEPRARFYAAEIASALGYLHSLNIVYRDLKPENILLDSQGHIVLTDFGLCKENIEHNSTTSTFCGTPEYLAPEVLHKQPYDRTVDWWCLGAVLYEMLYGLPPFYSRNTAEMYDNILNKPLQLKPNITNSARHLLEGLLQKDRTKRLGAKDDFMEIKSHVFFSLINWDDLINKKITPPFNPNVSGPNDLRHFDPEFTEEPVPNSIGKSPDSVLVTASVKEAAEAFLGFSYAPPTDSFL", "experiment": "NVS_ENZ_hSGK1: NovaScreen (NVS) Enzymatic Assay for human Serum/Glucocorticoid Regulated Kinase 1 (SGK1)", "procedure": "NVS_ENZ_hSGK1 is a biochemical, single-readout assay that uses extracted gene-proteins in a cell-free assay. Measurements were taken 1 hour after chemical dosing in a 96-well plate.NVS_ENZ_hSGK1 is one of one assay component(s) measured or calculated from the NVS_ENZ_hSGK1 assay. It is designed to make measurements of enzyme activity, a form of enzyme reporter, as detected with fluorescence intensity signals by Fluorescence and electrophoretic mobility shift technology.Data from the assay component NVS_ENZ_hSGK1 was analyzed into 1 assay endpoint. This assay endpoint, NVS_ENZ_hSGK1, was analyzed in the positive analysis fitting direction relative to DMSO as the negative control and baseline of activity. Using a type of enzyme reporter, loss-of-signal activity can be used to understand changes in the enzymatic activity as they relate to the gene SGK1. Furthermore, this assay endpoint can be referred to as a primary readout, because this assay has produced […] where this one serves a enzymatic activity function. To generalize the intended target to other relatable targets, this assay endpoint is annotated to the kinase intended target family, where the subfamily is serine/threonine kinase.\nBinding assays used specific radioligands (tritiated, iodinated) with non-radioactive competitive displacement ligands in agonist or antagonist protocols (as indicated) and various reference compounds and inhibitors to titrate specific binding to receptors and transporters. Most enzyme assays (CYPs, kinases, phosphatases, proteases, HDACs) used recombinant protein and specific substrates (fluorescence mostly, some colorimetric and radioactive) and inhibitors, followed by a biochemical separation of substrate and product. All assays for the biochemical HTS were initially run in duplicate at a single concentration (10 uM for CYP450 assays and 25 uM for all others). Assay-chemical combinations meeting a pre-defined threshold (e.g., 30% inhibition and other criteria defined below) were then run in singleton concentration-response format with maximum concentration of 20 uM for CYPs and 50 uM for all others. Each assay was run with positive and negative controls, and concurrent controls on every plate. The follow-up (secondary) screen tested active chemical-pairs in concentration series, as well as a few additional assays not tested in the primary screen, some selected negative inactives, and several cases re-run in the concentration series for confirmatory purposes."}
{"compound": "O=S(=O)(O)C(F)(F)C(F)(F)C(F)(F)C(F)(F)C(F)(F)C(F)(F)C(F)(F)C(F)(F)F", "AC50": "26.2 µM (active)"}
{"compound": "OC(c1ccc(Cl)cc1)(c1ccc(Cl)cc1)C(Cl)(Cl)Cl", "outcome": "inactive"}
{"compound": "COP(=S)(OC)Oc1ccc([N+](=O)[O-])cc1", "outcome": "inactive"}
{"compound": "O=C(O)C(F)(F)C(F)(F)C(F)(F)C(F)(F)C(F)(F)C(F)(F)C(F)(F)F", "outcome": "inactive"}
{"compound": "S=C1NCCN1", "outcome": "inactive"}
{"compound": "CCNc1nc(Cl)nc(NCC)n1", "outcome": "inactive"}
{"compound": "CC(Oc1cccc(Cl)c1)C(=O)O", "note": "(centres undefined)", "outcome": "inactive"}
{"compound": "O=C(O)COc1ccc(Cl)cc1Cl", "outcome": "inactive"}
{"compound": "CCCC(=NOCC)C1=C(O)CC(CC(C)SCC)CC1=O", "note": "(centres undefined)", "outcome": "inactive"}
{"compound": "COC(=O)c1ccccc1S(=O)(=O)NC(=O)N(C)c1nc(C)nc(OC)n1", "outcome": "inactive"}
{"compound": "N#Cc1c(Cl)c(Cl)c(Cl)c(C#N)c1Cl", "AC50": "19.8 µM (active)"}
{"compound": "CNC(=S)S", "outcome": "inactive"}
{"compound": "Nc1c(Cl)cc([N+](=O)[O-])cc1Cl", "outcome": "inactive"}
{"compound": "CC(C)OC(=O)Nc1cccc(Cl)c1", "outcome": "inactive"}
